This passage reports inhibition results from ChEMBL document CHEMBL1961873, “Compounds: GSK PKIS; Assays: Nanosyn kinase panel” (2012).

Test [1] deals with Sphingosine kinase 1 (Homo sapiens) (UniProt Q9NYA1). As to conditions: at 1 µM.
The target of test [2] is T1, Sphingosine kinase 2 (Homo sapiens) (UniProt Q9NRA0).
T1 sequence (whole entry): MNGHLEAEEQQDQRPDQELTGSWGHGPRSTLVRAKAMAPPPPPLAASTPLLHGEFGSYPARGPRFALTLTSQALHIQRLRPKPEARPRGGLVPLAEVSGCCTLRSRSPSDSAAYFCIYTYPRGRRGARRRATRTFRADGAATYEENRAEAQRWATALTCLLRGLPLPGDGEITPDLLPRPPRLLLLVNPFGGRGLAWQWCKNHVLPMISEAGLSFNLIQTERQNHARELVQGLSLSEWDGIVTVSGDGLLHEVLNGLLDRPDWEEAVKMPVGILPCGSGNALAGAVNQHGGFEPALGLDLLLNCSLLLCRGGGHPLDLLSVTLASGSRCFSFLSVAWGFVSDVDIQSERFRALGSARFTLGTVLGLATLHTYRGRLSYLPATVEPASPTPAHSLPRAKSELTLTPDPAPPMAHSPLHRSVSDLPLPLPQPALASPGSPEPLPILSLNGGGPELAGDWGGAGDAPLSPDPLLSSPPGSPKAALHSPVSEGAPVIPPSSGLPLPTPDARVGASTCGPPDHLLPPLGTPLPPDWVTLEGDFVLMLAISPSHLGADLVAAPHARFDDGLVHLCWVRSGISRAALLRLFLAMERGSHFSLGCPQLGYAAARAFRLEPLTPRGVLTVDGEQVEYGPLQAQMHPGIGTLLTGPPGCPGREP
As to conditions: at 0.1 µM.

The target of test [3] is T1, Sphingosine kinase 2 (Homo sapiens). As to conditions: at 1 µM.
Test [4] deals with Casein kinase II subunit alpha (Homo sapiens) (UniProt P68400). As to conditions: at 0.1 µM.
The target is the same in test [5]. As to conditions: at 1 µM.
Test [6] addresses T2, Inhibitor of nuclear factor kappa-B kinase subunit alpha (Homo sapiens) (UniProt O15111).
T2 sequence (whole entry): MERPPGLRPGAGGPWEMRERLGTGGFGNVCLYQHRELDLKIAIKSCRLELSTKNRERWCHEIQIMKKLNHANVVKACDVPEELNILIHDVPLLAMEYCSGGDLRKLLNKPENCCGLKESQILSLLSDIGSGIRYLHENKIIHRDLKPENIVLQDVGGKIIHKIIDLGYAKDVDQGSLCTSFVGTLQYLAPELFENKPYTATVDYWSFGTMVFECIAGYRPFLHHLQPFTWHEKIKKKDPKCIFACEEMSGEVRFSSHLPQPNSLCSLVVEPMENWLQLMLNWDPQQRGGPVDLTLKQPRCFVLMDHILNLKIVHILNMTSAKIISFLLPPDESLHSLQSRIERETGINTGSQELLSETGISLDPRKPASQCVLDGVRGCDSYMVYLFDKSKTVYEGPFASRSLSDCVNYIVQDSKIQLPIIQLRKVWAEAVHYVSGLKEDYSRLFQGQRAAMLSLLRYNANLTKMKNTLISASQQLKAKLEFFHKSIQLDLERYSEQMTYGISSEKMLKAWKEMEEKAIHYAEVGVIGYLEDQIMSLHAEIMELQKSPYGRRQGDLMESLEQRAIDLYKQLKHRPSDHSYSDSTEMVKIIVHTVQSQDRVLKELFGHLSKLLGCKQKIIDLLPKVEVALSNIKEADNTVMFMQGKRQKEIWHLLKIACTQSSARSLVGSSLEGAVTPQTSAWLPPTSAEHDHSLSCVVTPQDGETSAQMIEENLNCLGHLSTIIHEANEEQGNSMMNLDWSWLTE
As to conditions: at 0.1 µM.

The target in test [7] is T2, Inhibitor of nuclear factor kappa-B kinase subunit alpha (Homo sapiens). As to conditions: at 1 µM.
Test [8] has as its target T3, Inhibitor of nuclear factor kappa-B kinase subunit beta (Homo sapiens) (UniProt O14920).
T3 sequence (whole entry): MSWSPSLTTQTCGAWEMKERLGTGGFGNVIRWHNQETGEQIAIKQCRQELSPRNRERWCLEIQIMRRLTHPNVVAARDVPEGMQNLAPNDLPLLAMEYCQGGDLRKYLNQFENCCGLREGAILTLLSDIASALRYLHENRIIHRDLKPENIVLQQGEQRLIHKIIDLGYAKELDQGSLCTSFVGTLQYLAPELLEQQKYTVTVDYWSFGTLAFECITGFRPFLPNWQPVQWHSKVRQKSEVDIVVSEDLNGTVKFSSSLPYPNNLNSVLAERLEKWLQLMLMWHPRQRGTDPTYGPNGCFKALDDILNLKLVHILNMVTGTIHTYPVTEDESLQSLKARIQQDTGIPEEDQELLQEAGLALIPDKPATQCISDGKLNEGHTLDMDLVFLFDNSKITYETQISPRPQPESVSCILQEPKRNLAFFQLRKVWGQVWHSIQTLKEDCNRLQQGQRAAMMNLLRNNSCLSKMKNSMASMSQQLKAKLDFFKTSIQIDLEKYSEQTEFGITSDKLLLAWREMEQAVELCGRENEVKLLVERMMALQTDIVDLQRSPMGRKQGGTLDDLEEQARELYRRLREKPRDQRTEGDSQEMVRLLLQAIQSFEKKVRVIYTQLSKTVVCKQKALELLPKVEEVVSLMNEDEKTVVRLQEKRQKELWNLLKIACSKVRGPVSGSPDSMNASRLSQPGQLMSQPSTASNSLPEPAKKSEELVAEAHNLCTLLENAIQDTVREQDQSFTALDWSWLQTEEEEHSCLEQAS
Particulars: at 0.1 µM.

Test [9] has as its target T3, Inhibitor of nuclear factor kappa-B kinase subunit beta (Homo sapiens). Particulars: at 1 µM.
Test [10] deals with T4, Inhibitor of nuclear factor kappa-B kinase subunit epsilon (Homo sapiens) (UniProt Q14164).
T4 sequence (whole entry): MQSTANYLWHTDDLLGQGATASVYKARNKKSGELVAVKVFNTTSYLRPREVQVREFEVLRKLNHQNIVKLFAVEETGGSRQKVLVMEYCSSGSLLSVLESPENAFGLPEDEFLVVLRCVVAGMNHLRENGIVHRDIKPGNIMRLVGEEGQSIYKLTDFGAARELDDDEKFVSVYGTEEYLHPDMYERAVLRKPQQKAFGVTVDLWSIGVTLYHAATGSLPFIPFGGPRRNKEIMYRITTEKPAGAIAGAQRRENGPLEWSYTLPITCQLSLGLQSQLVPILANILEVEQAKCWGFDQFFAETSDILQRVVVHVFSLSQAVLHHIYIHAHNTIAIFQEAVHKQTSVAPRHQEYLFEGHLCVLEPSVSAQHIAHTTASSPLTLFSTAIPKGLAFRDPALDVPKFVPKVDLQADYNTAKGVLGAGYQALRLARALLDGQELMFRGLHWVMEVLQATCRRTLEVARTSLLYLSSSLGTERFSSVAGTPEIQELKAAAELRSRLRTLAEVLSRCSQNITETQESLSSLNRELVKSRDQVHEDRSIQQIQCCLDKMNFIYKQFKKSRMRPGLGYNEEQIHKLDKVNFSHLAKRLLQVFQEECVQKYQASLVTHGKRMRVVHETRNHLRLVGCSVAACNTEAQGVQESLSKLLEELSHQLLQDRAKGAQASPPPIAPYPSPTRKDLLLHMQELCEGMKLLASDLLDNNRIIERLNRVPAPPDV
Particulars: at 0.1 µM.

For test [11], the target named is T4, Inhibitor of nuclear factor kappa-B kinase subunit epsilon (Homo sapiens). Particulars: at 1 µM.
For test [12], the target named is T5, Serine/threonine-protein kinase Nek1 (Homo sapiens) (UniProt Q96PY6).
T5 sequence (whole entry): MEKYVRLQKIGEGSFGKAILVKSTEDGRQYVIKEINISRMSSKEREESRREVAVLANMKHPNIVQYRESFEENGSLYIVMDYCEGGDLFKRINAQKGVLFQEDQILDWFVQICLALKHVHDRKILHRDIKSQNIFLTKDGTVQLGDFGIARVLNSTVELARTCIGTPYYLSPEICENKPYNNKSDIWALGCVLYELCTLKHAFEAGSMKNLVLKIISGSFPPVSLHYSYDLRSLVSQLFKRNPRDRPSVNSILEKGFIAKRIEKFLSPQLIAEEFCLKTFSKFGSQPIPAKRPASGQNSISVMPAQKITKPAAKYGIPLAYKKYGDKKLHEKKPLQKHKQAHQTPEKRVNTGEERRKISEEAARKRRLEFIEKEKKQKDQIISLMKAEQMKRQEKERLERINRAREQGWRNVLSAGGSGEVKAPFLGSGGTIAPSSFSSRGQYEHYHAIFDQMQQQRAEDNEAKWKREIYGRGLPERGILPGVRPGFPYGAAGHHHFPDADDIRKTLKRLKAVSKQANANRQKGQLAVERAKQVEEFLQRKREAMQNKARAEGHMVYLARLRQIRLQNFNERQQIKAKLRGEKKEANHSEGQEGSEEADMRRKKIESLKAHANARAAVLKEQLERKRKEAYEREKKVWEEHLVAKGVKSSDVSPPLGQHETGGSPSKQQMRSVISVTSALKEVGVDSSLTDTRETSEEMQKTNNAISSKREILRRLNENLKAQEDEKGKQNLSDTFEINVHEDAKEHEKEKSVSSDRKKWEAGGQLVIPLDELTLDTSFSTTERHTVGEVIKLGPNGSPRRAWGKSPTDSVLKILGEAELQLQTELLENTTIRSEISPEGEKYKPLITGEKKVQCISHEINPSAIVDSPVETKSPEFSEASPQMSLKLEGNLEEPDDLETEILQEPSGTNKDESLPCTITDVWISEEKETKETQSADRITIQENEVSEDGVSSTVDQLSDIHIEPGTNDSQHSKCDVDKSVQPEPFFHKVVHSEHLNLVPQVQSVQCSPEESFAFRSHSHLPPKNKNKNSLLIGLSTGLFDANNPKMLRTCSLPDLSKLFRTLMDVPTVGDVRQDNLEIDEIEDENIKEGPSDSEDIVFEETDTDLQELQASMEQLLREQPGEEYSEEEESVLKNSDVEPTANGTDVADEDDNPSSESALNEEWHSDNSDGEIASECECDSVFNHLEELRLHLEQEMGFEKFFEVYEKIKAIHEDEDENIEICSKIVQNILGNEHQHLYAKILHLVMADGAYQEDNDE
As to conditions: at 0.1 µM.

For test [13], the target named is T5, Serine/threonine-protein kinase Nek1 (Homo sapiens). As to conditions: at 1 µM.
Test [14] concerns the target T6, Serine/threonine-protein kinase Nek2 (Homo sapiens) (UniProt P51955).
T6 sequence (whole entry): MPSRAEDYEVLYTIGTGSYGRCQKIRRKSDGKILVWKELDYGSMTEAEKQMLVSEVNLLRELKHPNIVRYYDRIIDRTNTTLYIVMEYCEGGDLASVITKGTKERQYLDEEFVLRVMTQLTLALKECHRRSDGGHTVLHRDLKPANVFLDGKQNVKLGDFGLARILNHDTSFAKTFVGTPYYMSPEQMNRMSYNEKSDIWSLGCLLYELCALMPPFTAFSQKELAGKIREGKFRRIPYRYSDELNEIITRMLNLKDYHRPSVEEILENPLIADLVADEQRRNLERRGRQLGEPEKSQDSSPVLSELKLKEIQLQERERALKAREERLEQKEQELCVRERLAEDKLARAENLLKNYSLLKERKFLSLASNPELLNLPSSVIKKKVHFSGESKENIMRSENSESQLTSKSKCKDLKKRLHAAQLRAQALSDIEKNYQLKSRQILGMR
Particulars: at 0.1 µM.

The target of test [15] is T6, Serine/threonine-protein kinase Nek2 (Homo sapiens). Particulars: at 1 µM.
Test [16] concerns the target Serine/threonine-protein kinase Nek6 (Homo sapiens) (UniProt Q9HC98). As to conditions: at 0.1 µM.
Test [17] shares this target. Particulars: at 1 µM.
Test [18] deals with Serine/threonine-protein kinase Nek7 (Homo sapiens) (UniProt Q8TDX7). Particulars: at 0.1 µM.
The target is the same in test [19]. As to conditions: at 1 µM.
Test [20] deals with T7, Serine/threonine-protein kinase Nek9 (Homo sapiens) (UniProt Q8TD19).
T7 sequence (whole entry): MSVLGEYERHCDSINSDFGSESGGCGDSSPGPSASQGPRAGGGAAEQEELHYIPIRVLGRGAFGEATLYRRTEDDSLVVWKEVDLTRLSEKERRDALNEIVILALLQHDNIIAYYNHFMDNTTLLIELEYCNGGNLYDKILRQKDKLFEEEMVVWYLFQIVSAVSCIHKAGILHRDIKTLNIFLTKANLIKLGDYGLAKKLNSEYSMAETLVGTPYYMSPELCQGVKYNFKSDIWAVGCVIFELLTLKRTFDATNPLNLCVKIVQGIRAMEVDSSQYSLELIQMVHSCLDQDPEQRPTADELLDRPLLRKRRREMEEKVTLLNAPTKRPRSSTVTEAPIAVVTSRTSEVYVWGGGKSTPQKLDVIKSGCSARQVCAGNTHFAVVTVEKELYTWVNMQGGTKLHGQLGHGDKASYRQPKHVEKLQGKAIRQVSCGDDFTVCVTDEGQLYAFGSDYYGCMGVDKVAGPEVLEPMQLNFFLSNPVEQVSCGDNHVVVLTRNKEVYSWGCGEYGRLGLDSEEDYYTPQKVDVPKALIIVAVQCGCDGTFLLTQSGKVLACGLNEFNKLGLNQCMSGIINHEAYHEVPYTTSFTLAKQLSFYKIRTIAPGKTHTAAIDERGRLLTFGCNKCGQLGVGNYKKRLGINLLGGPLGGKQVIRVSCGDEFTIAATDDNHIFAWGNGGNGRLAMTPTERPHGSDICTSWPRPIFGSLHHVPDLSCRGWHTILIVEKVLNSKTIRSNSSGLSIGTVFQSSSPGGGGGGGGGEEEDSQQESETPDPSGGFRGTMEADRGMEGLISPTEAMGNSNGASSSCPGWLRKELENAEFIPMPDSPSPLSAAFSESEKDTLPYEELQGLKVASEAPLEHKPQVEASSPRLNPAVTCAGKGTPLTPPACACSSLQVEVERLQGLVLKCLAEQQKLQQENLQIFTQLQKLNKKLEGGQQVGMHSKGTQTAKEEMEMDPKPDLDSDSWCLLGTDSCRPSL
As to conditions: at 0.1 µM.

As a reminder, the inhibition is the drop in the measured response relative to a control, in per cent.

Sequence of Casein kinase II subunit alpha (Homo sapiens) (P68400 whole entry, looked up): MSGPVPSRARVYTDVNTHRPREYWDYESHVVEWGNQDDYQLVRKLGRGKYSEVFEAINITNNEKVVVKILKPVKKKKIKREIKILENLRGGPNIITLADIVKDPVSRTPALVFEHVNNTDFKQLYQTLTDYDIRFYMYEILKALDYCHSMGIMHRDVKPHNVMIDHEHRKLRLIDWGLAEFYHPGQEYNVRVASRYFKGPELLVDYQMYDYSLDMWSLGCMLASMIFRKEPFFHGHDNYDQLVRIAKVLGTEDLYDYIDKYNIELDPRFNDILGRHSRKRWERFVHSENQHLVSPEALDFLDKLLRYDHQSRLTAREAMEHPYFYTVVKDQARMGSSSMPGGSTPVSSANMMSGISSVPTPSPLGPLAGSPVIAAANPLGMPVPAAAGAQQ
Sequence of Serine/threonine-protein kinase Nek7 (Homo sapiens) (Q8TDX7 whole entry, looked up): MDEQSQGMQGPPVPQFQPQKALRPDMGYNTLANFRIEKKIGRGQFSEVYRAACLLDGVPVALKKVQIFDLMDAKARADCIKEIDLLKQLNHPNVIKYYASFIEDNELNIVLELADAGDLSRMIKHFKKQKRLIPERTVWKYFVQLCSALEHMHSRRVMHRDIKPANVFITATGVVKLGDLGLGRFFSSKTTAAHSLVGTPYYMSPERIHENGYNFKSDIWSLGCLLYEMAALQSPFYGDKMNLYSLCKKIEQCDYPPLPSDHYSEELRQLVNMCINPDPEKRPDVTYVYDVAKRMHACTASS
Sequence of Serine/threonine-protein kinase Nek6 (Homo sapiens) (Q9HC98 whole entry): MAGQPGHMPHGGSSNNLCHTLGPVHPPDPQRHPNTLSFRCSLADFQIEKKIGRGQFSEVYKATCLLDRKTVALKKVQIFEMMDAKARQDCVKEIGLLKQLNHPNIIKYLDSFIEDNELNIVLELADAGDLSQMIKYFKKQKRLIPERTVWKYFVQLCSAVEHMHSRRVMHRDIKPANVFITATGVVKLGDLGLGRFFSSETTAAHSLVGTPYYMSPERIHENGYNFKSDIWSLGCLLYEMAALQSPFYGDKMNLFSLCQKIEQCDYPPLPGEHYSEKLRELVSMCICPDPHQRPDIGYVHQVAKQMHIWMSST
Sequence of Sphingosine kinase 1 (Homo sapiens) (Q9NYA1 whole entry): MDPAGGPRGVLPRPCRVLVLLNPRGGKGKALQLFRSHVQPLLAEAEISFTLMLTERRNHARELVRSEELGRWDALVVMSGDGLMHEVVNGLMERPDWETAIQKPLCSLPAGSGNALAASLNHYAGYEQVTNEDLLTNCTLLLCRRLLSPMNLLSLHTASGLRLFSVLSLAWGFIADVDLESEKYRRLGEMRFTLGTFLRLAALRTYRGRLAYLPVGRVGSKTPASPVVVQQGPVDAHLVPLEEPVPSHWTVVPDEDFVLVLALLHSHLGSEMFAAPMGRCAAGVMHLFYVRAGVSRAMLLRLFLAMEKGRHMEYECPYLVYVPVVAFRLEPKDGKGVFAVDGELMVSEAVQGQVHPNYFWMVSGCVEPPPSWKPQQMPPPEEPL

In the case of `CN1CCC(n2cnc(-c3ccc(F)cc3)c2-c2ccnc(NCCO)n2)CC1`, the inhibition was -1.28% in test [1]; 0.37% in [2]; -1.92% in test [3]; 4.78% in test [4]; 13.2% in test [5]; 2.6% in [6]. Moreover, the inhibition in test [7] is 6.82%; in [8] it was 5.84%; in test [9], 6.36%; in [10], 7.53%; in test [11] it was 9.51%; in test [12], 2.52%. Further, the inhibition in test [13] came to 3.44%; in [14], 5.2%; in test [15], 5.72%; in [16], 3.54%; in [17], 5.15%; in [18], 2.96%. In addition, the inhibition in test [19] came out at 3.39%; in [20], 5.09%.
